Data taken from PubChem BioAssay AID488977 (Johns Hopkins Ion Channel Center, 2010).
Among all 310,000 compounds or so, about 1,500 (0.48%) were called active.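 Rule for the calls: active = initial fluorescence not abnormally high and integrated response B-score, plate-corrected, over 3 SD above library mean; inactive = the rest.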 The list comes from a sample in which actives are over-represented; it also holds similar structures and randomly drawn compounds.

Each molecule was assayed against High affinity choline transporter 1 (Homo sapiens) (UniProt Q9GZV3) (assay: CHT positive allosteric modulators, primary screen, cell-based, membrane potential dye, choline EC20 (AID 488977)). Conditions: CHT-expressing cells, at 10 µM; B-score: hits give high values, LV-AA mutant CHT in HEK293 cells unless noted; outcome: LV-AA mutant CHT in HEK293 cells unless noted.
Chain of High affinity choline transporter 1 (Homo sapiens) (Q9GZV3 whole entry, looked up): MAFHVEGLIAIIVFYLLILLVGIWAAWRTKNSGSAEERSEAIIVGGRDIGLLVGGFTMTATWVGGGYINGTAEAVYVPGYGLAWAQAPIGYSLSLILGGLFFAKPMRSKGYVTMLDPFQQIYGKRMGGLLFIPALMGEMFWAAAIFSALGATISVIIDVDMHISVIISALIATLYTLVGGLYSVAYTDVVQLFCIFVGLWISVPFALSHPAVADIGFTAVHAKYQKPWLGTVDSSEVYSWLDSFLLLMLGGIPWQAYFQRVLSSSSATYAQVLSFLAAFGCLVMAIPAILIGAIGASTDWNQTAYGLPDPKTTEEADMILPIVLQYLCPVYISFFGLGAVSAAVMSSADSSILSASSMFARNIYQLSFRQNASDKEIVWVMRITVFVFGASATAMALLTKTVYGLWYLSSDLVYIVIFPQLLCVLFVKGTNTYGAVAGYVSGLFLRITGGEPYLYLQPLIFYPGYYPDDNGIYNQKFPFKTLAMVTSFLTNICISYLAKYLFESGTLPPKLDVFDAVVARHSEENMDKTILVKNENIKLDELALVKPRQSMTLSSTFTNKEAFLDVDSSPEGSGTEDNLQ

SMILES | B-score | outcome
COC(=O)C1=C(c2cc3ccccc3o2)C[C@@H]2CC[C@H]1N2C(=O)NC1CCCCC1 | inactive | 
C/C(=N/O)c1ccc2ccc3ccccc3c2c1 | inactive | 
CC(=O)Nc1ccc(C(=O)C(Cc2ccccc2)N(C)C)cc1 (stereo not given) | inactive | 
O=[N+]([O-])c1cnc2ccc3ccccc3c2c1 | inactive | 
O=C(N/N=C/c1c(O)n(C2CC2)c(=S)[nH]c1=O)c1ccccc1Cl |  | inactive [setting not given]
COC(=O)C1=C(c2ccccc2)C[C@@H]2CC[C@H]1N2C(=O)N1CCCCC1 | inactive | 
CCN1CCN(c2ccc([N+](=O)[O-])cc2C#N)CC1 | inactive | 
COC(=O)C1=C(c2cc3ccccc3s2)C[C@@H]2CC[C@H]1N2C(=O)NCCO | inactive | 
CCCCCn1c(=O)c(C(=O)NCc2ccccc2)c(O)c2ccccc21 | inactive | 
CCCCCn1c(=O)c(C(=O)Nc2c(C)n(C)n(-c3ccccc3)c2=O)c(O)c2ccccc21 | 8.71 (active) | 
CN1CCN(c2cc(N3CCNCC3)ccc2[N+](=O)[O-])CC1 | 8.44 (active) | 
CNCC(O)c1cc(F)c(OCc2ccccc2)c(OCc2ccccc2)c1F (stereo not given) | inactive | 
C=CC12CN(C)[C@@H]3C4CO[C@H](C[C@H]41)[C@]1(C(=O)Nc4ccccc41)[C@@H]32 (stereo not given in full) | inactive | 
Cc1nc2ccc(N3CCN(C)CC3)cc2nc1C | 6.37 (active) | 
CCCCn1c(=O)c(C(=O)Nc2ccccc2Cl)c(O)c2ccccc21 | inactive | 
